40 compounds from PubChem BioAssay can be followed below.

The structures appear in SMILES notation. The source made the active and inactive calls.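 How the source made its calls: active means mean inhibition above 46.68%, the untreated control wells mean plus 3 SD; inactive means the rest.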

Sequence of Nuclear receptor coactivator 1 (Homo sapiens) (Q15788 whole entry, looked up, the tested form may be a part): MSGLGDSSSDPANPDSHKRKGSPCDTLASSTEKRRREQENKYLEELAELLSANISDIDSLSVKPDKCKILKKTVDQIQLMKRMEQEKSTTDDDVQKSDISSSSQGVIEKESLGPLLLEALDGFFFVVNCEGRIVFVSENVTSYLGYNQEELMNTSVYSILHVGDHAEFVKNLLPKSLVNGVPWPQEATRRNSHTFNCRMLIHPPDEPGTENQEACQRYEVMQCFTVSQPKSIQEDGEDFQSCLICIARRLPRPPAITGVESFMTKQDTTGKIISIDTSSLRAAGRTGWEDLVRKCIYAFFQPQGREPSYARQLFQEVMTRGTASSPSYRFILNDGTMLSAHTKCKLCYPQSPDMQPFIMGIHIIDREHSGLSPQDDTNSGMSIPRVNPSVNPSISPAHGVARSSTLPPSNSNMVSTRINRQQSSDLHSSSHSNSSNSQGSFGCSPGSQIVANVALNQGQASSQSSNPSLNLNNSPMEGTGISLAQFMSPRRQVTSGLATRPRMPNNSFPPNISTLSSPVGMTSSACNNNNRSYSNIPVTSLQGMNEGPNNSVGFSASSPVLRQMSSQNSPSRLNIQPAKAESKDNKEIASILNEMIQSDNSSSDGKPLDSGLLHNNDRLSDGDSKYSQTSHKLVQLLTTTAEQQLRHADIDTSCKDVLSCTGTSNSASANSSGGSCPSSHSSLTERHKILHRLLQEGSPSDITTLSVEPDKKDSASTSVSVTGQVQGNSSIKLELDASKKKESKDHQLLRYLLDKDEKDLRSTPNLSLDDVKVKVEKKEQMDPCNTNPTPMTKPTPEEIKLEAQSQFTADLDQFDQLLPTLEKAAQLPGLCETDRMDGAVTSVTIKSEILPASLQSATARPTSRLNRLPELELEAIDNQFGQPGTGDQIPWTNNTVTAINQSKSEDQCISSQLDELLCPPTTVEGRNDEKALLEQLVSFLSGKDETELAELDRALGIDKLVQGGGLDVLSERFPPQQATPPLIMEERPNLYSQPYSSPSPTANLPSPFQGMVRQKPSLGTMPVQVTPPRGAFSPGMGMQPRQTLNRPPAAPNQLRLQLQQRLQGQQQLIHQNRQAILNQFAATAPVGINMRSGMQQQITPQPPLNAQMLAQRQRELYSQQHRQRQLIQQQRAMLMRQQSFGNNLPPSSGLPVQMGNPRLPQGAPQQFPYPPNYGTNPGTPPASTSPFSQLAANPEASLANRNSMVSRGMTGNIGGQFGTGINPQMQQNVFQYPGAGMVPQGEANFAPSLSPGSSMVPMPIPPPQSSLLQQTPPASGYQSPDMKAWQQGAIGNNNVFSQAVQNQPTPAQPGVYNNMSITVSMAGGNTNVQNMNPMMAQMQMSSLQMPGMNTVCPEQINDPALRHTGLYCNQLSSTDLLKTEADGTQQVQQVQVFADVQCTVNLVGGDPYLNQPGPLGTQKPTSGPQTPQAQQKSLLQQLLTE

This assay has as its target Nuclear receptor coactivator 1 (Homo sapiens) (UniProt Q15788). The assay is described as follows: NCOA1 GAL4-fusion reporter inhibition – cell-based, luminescence, quadruplicate, confirmation (AID 588820).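 Further: 0% = DMSO wells and 100% = gossypol 36 µM treated wells.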 The conditions noted are these: HEK293 GAL4-SRC1 luciferase reporter, at 3.6 µM, hits give high values. On the technique in general: Reporter assays use an easily measured gene product as a stand-in for the process of interest.
In the case of `Cn1c(=O)c2c(nc(Oc3ccc4ccccc4c3)n2C)n(C)c1=O`, the inhibition – broadly, the relative decrease from the control value, in per cent – was 53.3% (active).

On to `CCN(CC)CCCNc1ccc2ncn3c4ccc(O)cc4c(=O)c1c23`, for which the inhibition is 47.9% (active).

`O=C(Nc1nc(-c2ccc(S(=O)(=O)N3CCCC3)cc2)cs1)C1COc2ccccc2O1` (stereo not given): the inhibition was -8.23% (inactive).

Turning to `Cn1c(=N)n(CC(=O)c2ccc(Cl)c(Cl)c2)c2ccccc21`, the inhibition was -189% (inactive). For the compound `Cn1c(C(=O)O)c(CC(=O)Nc2ccc3c(c2)OCCO3)c2ccccc21`, the inhibition was -17.2% (inactive). With `O=C(Nc1scc(-c2ccc(Br)cc2)c1C(=O)O)c1ccccc1F`, the inhibition was -17.2% (inactive). The figure for `CCN(CC)S(=O)(=O)c1ccc(/C=C/C(=O)Nc2ccc(F)c(F)c2F)cc1` is 3.76% (inactive); for `Cc1cc(C(=O)COC(=O)c2cccc(NS(C)(=O)=O)c2)c(C)n1CC1CCCO1` (stereo not given) it is -46.9% (inactive). The figure for `CCCCC(=O)OCC(=O)C1(O)Cc2c(O)c3c(c(O)c2C(OC2CC(NC(=O)C(F)(F)F)C(O)C(C)O2)C1)C(=O)c1c(OC)cccc1C3=O` (stereo not given) is 29.3% (inactive); for `Cc1[nH]ccc2cc3nc4ccccc4c3cc12` it is 31.7% (inactive). The figure for `COc1cccc(/C=N/NC(=O)C(=O)Nc2ccccc2OC(F)(F)C(F)F)c1O` is 33.3% (inactive); for `CC(O)CC(C(=O)NNc1ccccc1)C(=O)NNc1ccccc1` (stereo not given) it is -6.15% (inactive); for `COc1ccc(/C=C2\N=C(C(C)(C)C)OC2=O)c(OC)c1` it is 10% (inactive). `O=C(c1ccncc1)N(Cc1cc2ccccc2[nH]c1=O)C1CCCCC1`: the inhibition is 42.2% (inactive). The value for `CCCCC(=O)NC(c1ccc(N(C)C)cc1)c1ccc2cccnc2c1O` (stereo not given) was 48% (active); that for `COc1cccc(CNc2ncnc3ccc(-c4c(C)noc4C)cc23)c1` was 19.3% (inactive); that for `CCCCCCCCCCCCCCCC[n+]1cccc2ccccc21` was 39.9% (inactive). The figure for `CC(C)(C)OC(=O)NCC(=O)Oc1cc2oc(=O)cc(-c3ccccc3)c2cc1Cl` is 21.3% (inactive); for `COC1C(OC(=O)/C=C/C=C/C=C/C=C/C(=O)O)CCC2(CO2)C1C1(C)OC1CC=C(C)C` (stereo not given) (tested in a mixture with another compound) it is 9.4% (inactive). The figure for `Cc1cccc(/C=N/Nc2ccc3ccccc3n2)c1` is -80.5% (inactive); for `C/C(=N\NC(=O)c1nnn(-c2nonc2N)c1-c1ccccc1)c1ccccc1O` it is 60.8% (active).

With `O=C(N/N=C/c1cc(Br)ccc1O)c1ccncc1`, the inhibition was 26.4% (inactive). The figure for `N#CC(c1ccc(Cl)cc1)c1ccc2c(C(F)(F)F)cc(C(F)(F)F)nc2n1` (stereo not given) is 32% (inactive); for `O=C(CCSc1nc2ccccc2s1)N/N=C/c1c(O)ccc2ccccc12` it is 36% (inactive); for `COc1cccc(-c2nnc3sc(C4CCCCC4)nn23)c1` it is 57.4% (active).

Consider `CC(=NNc1nc2ccccc2o1)c1cc2ccccc2cn1`, for which the inhibition was 80.6% (active). The value for `CCN(CC)c1ccc2cc(NC(=O)CCC(=O)O)c(=O)oc2c1` was 44.2% (inactive). On to `CC(C)(C)c1cc(C(=O)N/N=C/c2ccc(O)cc2)n(-c2ccccc2)n1`, for which the inhibition was 20.3% (inactive). As for `O=C(Nc1ccc([N+](=O)[O-])cc1)Nc1ccc(OC(F)F)c(Cl)c1`, the inhibition is 10.3% (inactive). The value for `Cc1ccc(NC(=O)C2CCN(c3ncnc4sc(C)c(C)c34)CC2)cc1S(=O)(=O)N(C)C` was 17.6% (inactive); that for `Cc1ccc2nc(-c3ccncc3)c(NC3CCCC3)n2c1` was 27.3% (inactive). Regarding `Nc1ccc(-c2cnc(N)c(C(=O)c3cccnc3)n2)cn1`, the inhibition was 74.3% (active). The value for `COc1ccc2cc3c(N)nn(C(=O)c4ccc(F)cc4)c3nc2c1` was 56.7% (active); that for `O=C(Nc1nc(-c2ccccc2)cs1)c1ccc(N2CCOCC2)c([N+](=O)[O-])c1` was 15.3% (inactive). The figure for `COc1cccc2c1C(=N)c1c(O)c3c(c(O)c1C2=O)CC(O)(C(C)=O)CC3OC1CC(N)C(O)C(C)O1` (stereo not given) is 26.9% (inactive). Take `COc1ccccc1N(C(=O)CCl)c1cn(C(C)=O)c2ccccc12`: the inhibition is 27.2% (inactive). The value for `CCOC(=O)c1ccccc1OC(=O)NNc1ccccc1` was 11.2% (inactive); that for `O=C(Nc1ccc(S(=O)(=O)N2CCCCC2)cc1)c1ccc(CN2CCOCC2)cc1` was -6% (inactive).

Consider `Cc1sc(NC(=O)Cc2ccc3c(c2)OCO3)nc1-c1ccc2c(c1)CCN2C(=O)c1ccc(F)cc1`, for which the inhibition was 17.3% (inactive). The figure for `COc1ccc2[nH]c3c(c2c1)CCNC3=O` is 62.3% (active).
